Measured values published in PubChem BioAssay.
Active and inactive are the calls of the source.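 How the source made its calls, unless noted: active means NADPH fluorescence slope more negative than the mean of all samples by about 3 SD, 99.7% confidence; inactive means the rest.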

Columns and labels:
[1] = inhibitors of TNFa-induced NFkB p65 translocation, primary screen, imaging, HUVEC, MLSMR starter and 10KST1 sets (AID 438;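 active means inhibition above 20% together with a positive visual image hit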;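 further: compound added about 3h40 before a 20 min TNFalpha stimulation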;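 on inhibition: signal is the nuclear over cytoplasmic p65 intensity ratio per well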); conditions: HUVEC TNFa-induced p65 nuclear translocation; cell count: measured here: nuclei count (cytotoxicity indicator), at 2.08 µM; inhibition: at 2 µM, stronger effect = higher value, 0% TNFa-plus-vehicle, 100% no-TNFa wells
[2] = reduction of polyQ htt aggregates in cells – imaging, exon1htt(103Q)mCFP cells, high-content imaging, primary screen (AID 483;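 active means visual image review flags a hit and inhibition of aggregation exceeds 20%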;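 further: compound exposure lasted 3 days before fixation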;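 on nuclei count: percent of the per-plate median nuclei count of sample wells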); conditions: exon1htt(103Q)mCFP cell line, aggregate imaging, at 2 µM; inhibition of aggregation: stronger effect = higher value; nuclei count: measured here: cell count, toxicity
[3] = endothelial E-selectin expression blockers – imaging, HUVEC, immunofluorescence, MLSMR starter and 10KST1 sets, primary screen (AID 487;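 active means visually confirmed hit in the image check and inhibition above 20%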;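 on inhibition: signal is fraction of cell area covered by stained E-selectin grains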;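 on nuclei count: 100% = median nuclei count of all wells on the same plate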); conditions: HUVEC TNFalpha-induced E-selectin immunofluorescence imaging, at 2 µM; inhibition: stronger effect = higher value; nuclei count: measured here: cell number, toxicity
[4] = biological target: Voltage-gated potassium channel subunit beta-2 (Rattus norvegicus) (UniProt P62483); test: inhibitors of rat Kvbeta2 reductase activity – biochemical, NADPH fluorescence, primary screen (AID 622;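 active means fluorescence slope higher than the sample average by over 3 SD, cut at about -0.22 in these data, passing the limit was not always enough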;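 further: slope of raw intensity against log time taken from 70 to 1610 s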); conditions: recombinant KvBeta, 4-cyanobenzaldehyde reduction, at 10 µM, stronger effect = higher value
[5] = biological target: Voltage-gated potassium channel subunit beta-2 (Rattus norvegicus) (UniProt P62483); test: enhancers of rat Kvbeta2 NADPH turnover – biochemical, NADPH fluorescence, primary screen (AID 623); conditions: Recombinant KvBeta, NADPH fluorescence decrease slope, 10 min; at 10 µM; stronger effect = lower value;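 further: fluorescence intensity change per second fitted from 20 to 320 s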
[6] = biological target: Alpha-2C adrenergic receptor (Homo sapiens) (UniProt P18825); test: compounds altering alpha2C-coupled GIRK flux – cell-based, HEK293 alpha2C/GIRK1/2, thallium flux, primary screen (AID 624;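 active means fluorescence slope after compound addition differing from the mean of all screened samples at 99.7% confidence, in either direction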;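 further: slope of fluorescence ratio to pre-addition baseline per second over 15 to 24 s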); conditions: thallium flux BTC fluorescence, at 10 µM, actives lie on both sides
[7] = blockers of RIG-like receptor reporter activation – cell-based, Sendai virus stimulus, luciferase, 10K MLSCN set, TLR/RLR signaling modifier project, primary screen (AID 602276;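 active means inhibition at or above 50% at 10 µM; inactive means inhibition below 50%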;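 further: firefly luciferase from ISG56 promoter only with Renilla not read in this screen; 0% = Sendai virus plus DMSO and 100% = medium plus DMSO without virus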); conditions: HEK293 RL24 IRF3 luciferase reporter, at 10 µM, stronger effect = higher value
[8] = TLR3 IRF3 reporter activation blockers – cell-based, poly I:C stimulus, luciferase, 10K MLSCN set, primary screen (AID 602277;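 active means inhibition of the reporter signal at or above 50%; inactive means inhibition below 50%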); conditions: HEK293-TLR3 RL24 IRF3 luciferase reporter, at 10 µM, stronger effect = higher value

Voltage-gated potassium channel subunit beta-2 (Rattus norvegicus), sequence (P62483 whole entry, looked up): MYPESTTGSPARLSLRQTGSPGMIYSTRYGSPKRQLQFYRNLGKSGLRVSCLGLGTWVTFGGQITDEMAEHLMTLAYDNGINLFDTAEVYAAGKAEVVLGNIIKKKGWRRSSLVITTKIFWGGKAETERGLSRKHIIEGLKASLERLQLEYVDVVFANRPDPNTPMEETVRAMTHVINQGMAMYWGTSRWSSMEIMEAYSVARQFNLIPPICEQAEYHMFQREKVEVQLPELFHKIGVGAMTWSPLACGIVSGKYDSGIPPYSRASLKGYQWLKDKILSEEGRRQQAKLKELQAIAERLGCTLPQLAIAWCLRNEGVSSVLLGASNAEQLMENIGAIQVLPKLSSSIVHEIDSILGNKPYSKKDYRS
Alpha-2C adrenergic receptor (Homo sapiens), sequence (P18825 whole entry, looked up): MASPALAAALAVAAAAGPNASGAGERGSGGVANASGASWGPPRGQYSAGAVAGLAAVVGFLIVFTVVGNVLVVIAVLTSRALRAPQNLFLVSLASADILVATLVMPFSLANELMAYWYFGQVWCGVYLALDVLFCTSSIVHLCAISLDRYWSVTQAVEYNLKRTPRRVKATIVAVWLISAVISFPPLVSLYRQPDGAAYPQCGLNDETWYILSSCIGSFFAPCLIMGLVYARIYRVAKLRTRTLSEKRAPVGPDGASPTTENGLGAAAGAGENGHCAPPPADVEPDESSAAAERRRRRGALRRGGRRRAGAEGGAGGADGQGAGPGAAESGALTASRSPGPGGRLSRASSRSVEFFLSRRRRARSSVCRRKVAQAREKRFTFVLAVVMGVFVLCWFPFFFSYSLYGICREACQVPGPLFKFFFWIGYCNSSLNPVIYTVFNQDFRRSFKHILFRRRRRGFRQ

Row | Structure (SMILES) | cell count [1] | inhibition [1] | inhibition of aggregation [2] | nuclei count [2] | inhibition [3] | nuclei count [3] | fluorescence slope [4] | NADPH fluorescence slope [5] | slope [6] | inhibition [7] | inhibition [8]
1 | COC(=O)CC1C(=O)NCCN1C(=O)NC1CCCCC1 (stereo not drawn) | 714 | -4.5% (inactive) | -18.8% (inactive) | 110% | -116% (inactive) | 110% | -0.559 (inactive) | -1.3e-05 (inactive) | 0.0059 (inactive) | -2.45% (inactive) | 2.41% (inactive)
2 | COC(=O)CN1C(=O)CC(C)(C)S(=O)c2ccccc21 (stereo not drawn) | 769 | -9.2% (inactive) | 13.9% (inactive) | 82.6% | -44% (inactive) | 98.5% | -0.574 (inactive) | -5.2e-05 (inactive) | 0.00765 (inactive) | 4.76% (inactive) | 22.2% (inactive)
3 | CC1=C(C(=O)NCc2ccco2)C2(CCC(C)CC2)OC1=O (stereo not drawn) | 438 | 7.7% (inactive) | 22.4% (inactive) | 62.3% | -20.5% (inactive) | 106% | -0.513 (inactive) | -2.5e-05 (inactive) | 0.00707 (inactive) | 23% (inactive) | 23.3% (inactive)
4 | CCC(=O)Nc1c2c(nn1-c1ccccc1C)CSC2 | 592 | 8.9% (inactive) | -2.1% (inactive) | 114% | 31.2% (inactive) | 99.7% | -0.614 (inactive) | -1.7e-05 (inactive) | 0.00682 (inactive) | 14.2% (inactive) | 21.4% (inactive)
5 | CCOC(=O)c1[nH]c(=O)c2ccccc2c1O | 367 | -3.9% (inactive) | 2.9% (inactive) | 96.9% | -0.2% (inactive) | 116% | -0.512 (inactive) | -1.7e-05 (inactive) | 0.00472 (inactive) | -11.9% (inactive) | -8.42% (inactive)
6 | COc1ccc(C(=O)N2CCSC2=S)cc1OC | 677 | -19.3% (inactive) | -13.4% (inactive) | 97.5% | 55.8% (inactive) | 82.9% | -0.457 (inactive) | -2.6e-05 (inactive) | 0.00338 (inactive) | 4.55% (inactive) | 15% (inactive)
7 | NC(=O)CCS(=O)(=O)CCN1CCCCC1 | 361 | 5.7% (inactive) | 2.7% (inactive) | 89.8% | -14.9% (inactive) | 116% | -0.435 (inactive) | 4.4e-05 (inactive) | 0.0056 (inactive) | 19.5% (inactive) | 23.8% (inactive)
8 | COC(=O)c1ccccc1NC(=O)C1CC(=O)N(c2ccccc2)C1 (stereo not drawn) | 576 | -5.8% (inactive) | 13.9% (inactive) | 99.5% | -18.1% (inactive) | 106% | -0.496 (inactive) | -5.9e-05 (inactive) | 0.00531 (inactive) | 10.2% (inactive) | 6.98% (inactive)
9 | CCOC(=O)C(C#N)C(c1cccnc1)c1c(C)[nH][nH]c1=O (stereo not drawn) | 710 | -7.5% (inactive) | -3.8% (inactive) | 93% | -131% (inactive) | 101% | -0.325 (inactive) | -3.9e-05 (inactive) | 0.0052 (inactive) | 6.49% (inactive) | 9.18% (inactive)
10 | O=C(Oc1ccc2ccc(OC(=O)N3CCOCC3)cc2c1)N1CCOCC1 | 388 | 6.8% (inactive) | -8.9% (inactive) | 107% | -7.5% (inactive) | 111% | -0.238 (inactive) | -1.6e-05 (inactive) | 0.00539 (inactive) | -2.44% (inactive) | -16.2% (inactive)
11 | O=C(Cn1cnc2c(cnn2-c2ccccc2)c1=O)NCCc1ccccc1 | 441 | 3.5% (inactive) | -9.4% (inactive) | 112% | -25% (inactive) | 113% | -0.535 (inactive) | -6.8e-07 (inactive) | 0.00728 (inactive) | 10.8% (inactive) | 17.4% (inactive)
12 | Fc1cccc(Cl)c1Cn1nnc2c(NCc3ccccn3)ncnc21 | 716 | -10.5% (inactive) | 15.5% (inactive) | 120% | -26.6% (inactive) | 108% | -0.514 (inactive) | -6.7e-05 (inactive) | 0.0046 (inactive) | 6.08% (inactive) | 9.56% (inactive)
13 | Cc1nc2ccccc2c2oc(C(=O)N3CCN(C(=O)c4ccco4)CC3)cc12 | 784 | 11.3% (inactive) | 0% (inactive) | 65.6% | 4.8% (inactive) | 98.3% | -0.585 (inactive) | -1.4e-05 (inactive) | 0.00761 (inactive) | 6.87% (inactive) | 12.8% (inactive)
14 | Cc1ccc(S(=O)(=O)NC(=O)c2cc(C)n(CCCn3ccnc3)c2C)cc1 | 218 | -2.9% (inactive) | 9.2% (inactive) | 92.3% | -86.6% (inactive) | 108% | -0.596 (inactive) | -2.4e-05 (inactive) | 0.00417 (inactive) | 11.6% (inactive) | 13.5% (inactive)
15 | Cc1ccc(S(=O)(=O)Cn2nnnc2C(C(C)C)N2CCN(C(=O)c3ccco3)CC2)cc1 (stereo not drawn) | 400 | -0.4% (inactive) | 2.5% (inactive) | 100% | 6.9% (inactive) | 101% | -0.405 (inactive) | -4.2e-05 (inactive) | 0.00633 (inactive) | 11.4% (inactive) | 15.4% (inactive)
16 | Cc1ccc(S(=O)(=O)N2CCN(S(C)(=O)=O)C2c2ccccc2)cc1 (stereo not drawn) | 464 | 0% (inactive) | 10.2% (inactive) | 93.5% | 11.6% (inactive) | 114% | -0.372 (inactive) | -4.8e-05 (inactive) | 0.00576 (inactive) | 8.09% (inactive) | 26.1% (inactive)
17 | Cc1cc(Nc2ccccc2N2CCOCC2)n2ncnc2n1 | 226 | 2% (inactive) | 13.7% (inactive) | 89% | -16.1% (inactive) | 97% | -0.588 (inactive) | 7.3e-06 (inactive) | 0.00567 (inactive) | 21.9% (inactive) | 44.1% (inactive)
18 | O=C(CCN1C(=O)c2ccccc2C1=O)N1CCN(C(=O)c2ccccc2)CC1 | 548 | 2.5% (inactive) | 7.3% (inactive) | 98.2% | -145% (inactive) | 118% | -0.491 (inactive) | -4.1e-05 (inactive) | 0.00673 (inactive) | 9.17% (inactive) | 19.5% (inactive)
19 | CC(=O)NC(Cc1ccccc1)C(=O)NC1CCN(C(=O)c2cnccn2)CC1 (stereo not drawn) | 991 | -1% (inactive) | -7% (inactive) | 136% | -54.3% (inactive) | 120% | -0.48 (inactive) | -2.5e-05 (inactive) | 0.00556 (inactive) | 12.1% (inactive) | 28.6% (inactive)
20 | CCOC(=O)C1CCN(S(=O)(=O)c2cccc(-c3csc(C)n3)c2)CC1 | 234 | 4.4% (inactive) | 8.1% (inactive) | 97.1% | 32.4% (inactive) | 89% | -0.433 (inactive) | -0.000124 (inactive) | 0.0037 (inactive) | 14.1% (inactive) | 2.04% (inactive)
21 | COc1ccccc1N1C(=O)CC(Sc2nc(C)cc(C)n2)C1=O (stereo not drawn) | 613 | -8.2% (inactive) | 15% (inactive) | 95.3% | -30.9% (inactive) | 90.9% | -0.447 (inactive) | -9.1e-05 (inactive) | 0.0075 (inactive) | 14.5% (inactive) | 19.3% (inactive)
22 | CCCCn1c(NC(=O)CC)c(C#N)c2nc3ccccc3nc21 | 273 | -0.9% (inactive) | 31.7% (inactive) | 80.6% | 45.9% (inactive) | 64.7% | -0.0219 (inactive) | -1.3e-05 (inactive) | 0.00421 (inactive) | 16.1% (inactive) | 9.45% (inactive)
23 | O=C1c2ccccc2C(=O)N1C/C=C/c1ccccc1 | 320 | 6.3% (inactive) | -5.9% (inactive) | 98.3% | -3.5% (inactive) | 112% | -0.495 (inactive) | -5.2e-05 (inactive) | 0.0051 (inactive) | 21.6% (inactive) | 25.4% (inactive)
24 | CCCCCn1c(N2CCN(Cc3ccccc3)CC2)nc2c1c(=O)[nH]c(=O)n2C | 675 | 1.9% (inactive) | -11.5% (inactive) | 101% | -13.6% (inactive) | 107% | -0.625 (inactive) | -2.8e-05 (inactive) | 0.0038 (inactive) | 14.2% (inactive) | 16.8% (inactive)
25 | CC1(C)CC(=O)C(C=Nc2ccc3c(c2)OCO3)=C(O)C1 | 329 | 1% (inactive) | 12.6% (inactive) | 104% | -252% (inactive) | 86.4% | -0.435 (inactive) | -6.8e-05 (inactive) | 0.00387 (inactive) | -6.77% (inactive) | -5.98% (inactive)
26 | CCOC(=O)CN1C(=O)C2(OCCCO2)c2ccccc21 | 595 | -18.5% (inactive) | 3.3% (inactive) | 115% | -39.6% (inactive) | 96.5% | -0.454 (inactive) | -0.000151 (inactive) | 0.00617 (inactive) | 1.67% (inactive) | 18.4% (inactive)
27 | O=C1c2ccccc2C(=O)N1C/C=C/CN1C(=O)c2ccccc2C1=O | 480 | 7.4% (inactive) | 0.3% (inactive) | 107% | -12.9% (inactive) | 113% | -0.331 (inactive) | -1.5e-05 (inactive) | 0.007 (inactive) | 23.3% (inactive) | 18.7% (inactive)
28 | Cc1nnc(SCCn2c(Br)nc3c2c(=O)n(C)c(=O)n3C)s1 | 410 | 3.8% (inactive) | 2% (inactive) | 101% | -12% (inactive) | 109% | -0.374 (inactive) | -1.8e-05 (inactive) | 0.00518 (inactive) | -7.02% (inactive) | -0.072% (inactive)
